These results are taken from PMC9838217, “Structure of SALL4 zinc finger domain reveals link between AT-rich DNA binding and Okihiro syndrome”.

Common to all, as to test: HT-SELEX; high values mean tight binding
What all share (details): protein: recombinant; vector His6-GST; dsDNA, one strand shown

One test addresses T1, SALL4 ZFC4 WT (HT-SELEX) (Mus musculus, UniProt Q8BX22 870-940).
T1 sequence: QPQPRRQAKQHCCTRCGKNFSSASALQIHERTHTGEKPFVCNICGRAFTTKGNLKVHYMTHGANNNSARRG
In short, it runs like this: (§1)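 DNA from a random library (1.5 µg in the first cycle, 200 ng afterwards) was incubated with purified recombinant mouse SALL4 zinc finger cluster 4, residues 870–940 (1 µg), for 10 min at room temperature in 100 µl buffer: 10 mM Tris–HCl pH 7.5, 50 mM NaCl, poly(dI-dC), DTT. Bound complexes were pulled down on Ni2+ beads, washed and PCR-amplified, and the selection was repeated for up to 6 cycles in triplicate. MiSeq reads were scanned for 6-mers, and binding signal is each canonical k-mer's read fraction as fold change over the initial random library.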

The target in test [1] is T2, SALL4 ZFC4 R900W (HT-SELEX) (Mus musculus, UniProt Q8BX22 870-940, R900W).
T2 sequence: T1 sequence with R31W
In short, it runs like this: as §1

Test [2] concerns the target T3, SALL4 ZFC4 G921D (HT-SELEX) (Mus musculus, UniProt Q8BX22 870-940, G921D).
T3 sequence: T1 sequence with G52D
In short, it runs like this:
as §1

Where a chain is given by its changes, count along the chain named.

As for CCGGTA, the binding signal with SALL4 ZFC4 WT (HT-SELEX) turned out to be 0.345 ± 0.0119 fold-change vs cycle 0; in test [1], 0.396 ± 0.0133 fold-change vs cycle 0; in test [2], 0.501 ± 0.0627 fold-change vs cycle 0.
Taken in the same sequence, the figures for ACAATC were 1.25 ± 0.051 fold-change vs cycle 0, 1.38 ± 0.0687 fold-change vs cycle 0 and 1.36 ± 0.0869 fold-change vs cycle 0.
The like results for AGTGGA were, in that order, 0.862 ± 0.03 fold-change vs cycle 0, 0.954 ± 0.0352 fold-change vs cycle 0 and 0.964 ± 0.0435 fold-change vs cycle 0.
Taken in the same sequence, the figures for AAGCTT were 1.18 ± 0.0611 fold-change vs cycle 0, 1.27 ± 0.0133 fold-change vs cycle 0 and 1.24 ± 0.0566 fold-change vs cycle 0.
GATTGC: the figures for the binding signal (with SALL4 ZFC4 WT (HT-SELEX); in test [1]; in test [2]) were 0.641 ± 0.0324 fold-change vs cycle 0, 0.711 ± 0.00883 fold-change vs cycle 0 and 0.817 ± 0.0343 fold-change vs cycle 0, respectively.
Taken in the same sequence, the figures for CTTTAC were 1.34 ± 0.0196 fold-change vs cycle 0, 1.5 ± 0.0474 fold-change vs cycle 0 and 1.36 ± 0.0809 fold-change vs cycle 0.
On to CGTCAA, for which the binding signal amounted to 0.564 ± 0.0126 fold-change vs cycle 0 with SALL4 ZFC4 WT (HT-SELEX), 0.667 ± 0.0148 fold-change vs cycle 0 in test [1] and 0.765 ± 0.0373 fold-change vs cycle 0 in test [2].
Taken in the same sequence, the figures for AGTCTA were 1.25 ± 0.0412 fold-change vs cycle 0, 1.41 ± 0.0887 fold-change vs cycle 0 and 1.37 ± 0.0788 fold-change vs cycle 0.
In the case of GTTAAC, the binding signal came to 1.39 ± 0.126 fold-change vs cycle 0 with SALL4 ZFC4 WT (HT-SELEX), 1.53 ± 0.0957 fold-change vs cycle 0 in test [1] and 1.38 ± 0.101 fold-change vs cycle 0 in test [2].
Consider GGACCA, for which the binding signal is 0.389 ± 0.0179 fold-change vs cycle 0 in the test with SALL4 ZFC4 WT (HT-SELEX), 0.466 ± 0.011 fold-change vs cycle 0 in test [1] and 0.557 ± 0.0733 fold-change vs cycle 0 in test [2].
The like results for CAACGG were, in that order, 0.353 ± 0.0289 fold-change vs cycle 0, 0.419 ± 0.0235 fold-change vs cycle 0 and 0.526 ± 0.0596 fold-change vs cycle 0.
For the sequence CCTCTA, the values for the binding signal (with SALL4 ZFC4 WT (HT-SELEX); in test [1]; in test [2]) were 0.817 ± 0.034 fold-change vs cycle 0, 0.915 ± 0.0455 fold-change vs cycle 0 and 0.953 ± 0.0421 fold-change vs cycle 0, respectively.
Taken in the same sequence, the figures for AAGCAG were 0.683 ± 0.026 fold-change vs cycle 0, 0.821 ± 0.0507 fold-change vs cycle 0 and 0.85 ± 0.0183 fold-change vs cycle 0.
GTCATA: the binding signal with SALL4 ZFC4 WT (HT-SELEX) amounted to 1.45 ± 0.0661 fold-change vs cycle 0; in test [1] it was 1.36 ± 0.05 fold-change vs cycle 0; in test [2], 1.34 ± 0.0974 fold-change vs cycle 0.
On to ACGAAG, for which the binding signal stood at 0.736 ± 0.0281 fold-change vs cycle 0 with SALL4 ZFC4 WT (HT-SELEX), 0.869 ± 0.0387 fold-change vs cycle 0 in test [1] and 0.9 ± 0.0184 fold-change vs cycle 0 in test [2].
Taken in the same sequence, the figures for GCGTTA were 0.54 ± 0.0741 fold-change vs cycle 0, 0.582 ± 0.053 fold-change vs cycle 0 and 0.668 ± 0.0435 fold-change vs cycle 0.
Taken in the same sequence, the figures for ATGAGA were 1.52 ± 0.0648 fold-change vs cycle 0, 1.6 ± 0.0511 fold-change vs cycle 0 and 1.48 ± 0.107 fold-change vs cycle 0.
For the sequence ACTCTG, the figures for the binding signal (in the test with SALL4 ZFC4 WT (HT-SELEX); in test [1]; in test [2]) were 0.817 ± 0.0779 fold-change vs cycle 0, 0.914 ± 0.0491 fold-change vs cycle 0 and 0.937 ± 0.0411 fold-change vs cycle 0, respectively.
CAAAGA: the binding signal with SALL4 ZFC4 WT (HT-SELEX) amounted to 1.18 ± 0.0383 fold-change vs cycle 0; in test [1], 1.34 ± 0.0673 fold-change vs cycle 0; in test [2], 1.28 ± 0.0399 fold-change vs cycle 0.
AATCGT: the binding signal with SALL4 ZFC4 WT (HT-SELEX) came out at 1.18 ± 0.0336 fold-change vs cycle 0; in test [1] it was 1.21 ± 0.0227 fold-change vs cycle 0; in test [2] it was 1.23 ± 0.0244 fold-change vs cycle 0.
For CTGTTA, the values for the binding signal (with SALL4 ZFC4 WT (HT-SELEX); in test [1]; in test [2]) were 1.37 ± 0.0494 fold-change vs cycle 0, 1.47 ± 0.0717 fold-change vs cycle 0 and 1.39 ± 0.112 fold-change vs cycle 0, respectively.
Taken in the same sequence, the figures for ACCGTG were 0.361 ± 0.00928 fold-change vs cycle 0, 0.456 ± 0.013 fold-change vs cycle 0 and 0.547 ± 0.0682 fold-change vs cycle 0.
For the sequence TACTAA, the binding signal with SALL4 ZFC4 WT (HT-SELEX) came out at 2.076 ± 0.0175 fold-change vs cycle 0; in test [1], 2.12 ± 0.0758 fold-change vs cycle 0; in test [2] it was 1.87 ± 0.135 fold-change vs cycle 0.
In the case of ATTATC, the binding signal with SALL4 ZFC4 WT (HT-SELEX) amounted to 2.31 ± 0.229 fold-change vs cycle 0; in test [1], 2.08 ± 0.177 fold-change vs cycle 0; in test [2], 1.85 ± 0.207 fold-change vs cycle 0.
The like results for CTTTCC were, in that order, 0.771 ± 0.025 fold-change vs cycle 0, 0.935 ± 0.0213 fold-change vs cycle 0 and 0.967 ± 0.0233 fold-change vs cycle 0.
In the case of ACATCA, the binding signal with SALL4 ZFC4 WT (HT-SELEX) was determined as 1.32 ± 0.0619 fold-change vs cycle 0; in test [1], 1.42 ± 0.0539 fold-change vs cycle 0; in test [2], 1.37 ± 0.0921 fold-change vs cycle 0.
The like results for AACGAT were, in that order, 1.21 ± 0.0566 fold-change vs cycle 0, 1.27 ± 0.0691 fold-change vs cycle 0 and 1.23 ± 0.0814 fold-change vs cycle 0.
Taken in the same sequence, the figures for GATACC were 0.884 ± 0.044 fold-change vs cycle 0, 0.969 ± 0.034 fold-change vs cycle 0 and 1.04 ± 0.0218 fold-change vs cycle 0.
Turning to AACCAG, the values for the binding signal (with SALL4 ZFC4 WT (HT-SELEX); in test [1]; in test [2]) were 0.772 ± 0.0439 fold-change vs cycle 0, 0.91 ± 0.0252 fold-change vs cycle 0 and 0.941 ± 0.0329 fold-change vs cycle 0, respectively.
On to AGGGTG, for which the values for the binding signal (with SALL4 ZFC4 WT (HT-SELEX); in test [1]; in test [2]) were 0.486 ± 0.0118 fold-change vs cycle 0, 0.567 ± 0.0247 fold-change vs cycle 0 and 0.648 ± 0.0341 fold-change vs cycle 0, respectively.
Taken in the same sequence, the figures for ACAACC were 0.707 ± 0.0139 fold-change vs cycle 0, 0.814 ± 0.0173 fold-change vs cycle 0 and 0.875 ± 0.0311 fold-change vs cycle 0.
The like results for AAATCA were, in that order, 1.98 ± 0.081 fold-change vs cycle 0, 1.8 ± 0.0687 fold-change vs cycle 0 and 1.7 ± 0.128 fold-change vs cycle 0.
The like results for CTGTGA were, in that order, 0.75 ± 0.0215 fold-change vs cycle 0, 0.869 ± 0.0352 fold-change vs cycle 0 and 0.91 ± 0.0154 fold-change vs cycle 0.
For TATGGA, the binding signal with SALL4 ZFC4 WT (HT-SELEX) stood at 1.65 ± 0.0906 fold-change vs cycle 0; in test [1], 1.46 ± 0.0813 fold-change vs cycle 0; in test [2], 1.37 ± 0.0965 fold-change vs cycle 0.
Taken in the same sequence, the figures for CTTATC were 1.5 ± 0.0472 fold-change vs cycle 0, 1.62 ± 0.0833 fold-change vs cycle 0 and 1.44 ± 0.0973 fold-change vs cycle 0.
Regarding CCCAGA, the binding signal with SALL4 ZFC4 WT (HT-SELEX) is 0.431 ± 0.0214 fold-change vs cycle 0; in test [1], 0.51 ± 0.0216 fold-change vs cycle 0; in test [2], 0.583 ± 0.0525 fold-change vs cycle 0.
The like results for ATCCTA were, in that order, 1.48 ± 0.0397 fold-change vs cycle 0, 1.6 ± 0.0899 fold-change vs cycle 0 and 1.46 ± 0.117 fold-change vs cycle 0.
Taken in the same sequence, the figures for CTGTCC were 0.398 ± 0.039 fold-change vs cycle 0, 0.493 ± 0.0175 fold-change vs cycle 0 and 0.587 ± 0.0324 fold-change vs cycle 0.
Taken in the same sequence, the figures for GTATTA were 2.23 ± 0.186 fold-change vs cycle 0, 1.98 ± 0.125 fold-change vs cycle 0 and 1.76 ± 0.141 fold-change vs cycle 0.
In the case of GATTTA, the binding signal came out at 1.94 ± 0.0986 fold-change vs cycle 0 with SALL4 ZFC4 WT (HT-SELEX), 1.84 ± 0.0979 fold-change vs cycle 0 in test [1] and 1.71 ± 0.128 fold-change vs cycle 0 in test [2].
Taken in the same sequence, the figures for ACCGGT were 0.368 ± 0.0353 fold-change vs cycle 0, 0.438 ± 0.0164 fold-change vs cycle 0 and 0.518 ± 0.0665 fold-change vs cycle 0.
With ATCCCA, the binding signal turned out to be 0.89 ± 0.0366 fold-change vs cycle 0 with SALL4 ZFC4 WT (HT-SELEX), 0.976 ± 0.0258 fold-change vs cycle 0 in test [1] and 0.979 ± 0.0303 fold-change vs cycle 0 in test [2].
